The results in this text go back to PubChem BioAssay (NCATS).

Several values for one entry are separate records, joined by “and”; a condition that tells them apart may be missing. Identical values can stand only once. Unmarked numbers belong to inactive results. Results filed as inconclusive are left out. This is one part of the list. Activity calls are given as the source filed them. Unless noted, calls come from the whole dose curve; as a rule, active = well fitted curve in the direction sought with a large enough effect; inconclusive = small, poorly fitted or top-dose-only effect, or another doubt; inactive = no such curve, though single readings can be large; an effect the other way counts as inactive or inconclusive.

One assay relates to DFO2036. As to the kind of experiment: qHTS profiling for inhibitors of Plasmodium falciparum proliferation (AID 504749). Note: nearly all actives have a fitted effect of over 60% in size. Note: potency is the fitted concentration of half-maximal effect. Particulars: P. falciparum in erythrocytes, SYBR Green DNA, 72 h; series mostly up to 28.7 µM. The method in brief:
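P. falciparum-infected erythrocytes (0.3% parasitemia, 2.5% hematocrit final) were exposed to compounds for 72 h at 37 C in 5% CO2, then lysed with SYBR Green buffer overnight at room temperature; parasite DNA fluorescence was normalized to artemisinin and DMSO controls.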
On the technique in general: Quantitative high-throughput screening tests each substance at several concentrations.

The target of assay [1] is ATPase family AAA domain-containing protein 5 (Homo sapiens) (UniProt Q96QE3). As to the kind of experiment: HTS assay for small molecules that inhibit ELG1-dependent DNA repair in human embryonic kidney (HEK293T) cells expressing luciferase-tagged ELG1: Hit Confirmation (AID 624248). Note: potency is the fitted concentration of half-maximal effect; nearly all actives have a fitted effect of over 55% in size. Particulars: HEK293T ELG1-luciferase levels, luminescence; cells co-treated with 5-fluorouridine. The method in brief: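 Cells (2,000/well) received 5-Fluorouridine plus pin-transferred compound or DMSO and were incubated 16 hr at 37 °C, 5% CO2. Luciferase activity was read by ONE-Glo luminescence after 30 min at room temperature; inhibitors suppress the signal.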
ATPase family AAA domain-containing protein 5 (Homo sapiens), sequence (Q96QE3 whole entry, looked up, the tested form may be a part): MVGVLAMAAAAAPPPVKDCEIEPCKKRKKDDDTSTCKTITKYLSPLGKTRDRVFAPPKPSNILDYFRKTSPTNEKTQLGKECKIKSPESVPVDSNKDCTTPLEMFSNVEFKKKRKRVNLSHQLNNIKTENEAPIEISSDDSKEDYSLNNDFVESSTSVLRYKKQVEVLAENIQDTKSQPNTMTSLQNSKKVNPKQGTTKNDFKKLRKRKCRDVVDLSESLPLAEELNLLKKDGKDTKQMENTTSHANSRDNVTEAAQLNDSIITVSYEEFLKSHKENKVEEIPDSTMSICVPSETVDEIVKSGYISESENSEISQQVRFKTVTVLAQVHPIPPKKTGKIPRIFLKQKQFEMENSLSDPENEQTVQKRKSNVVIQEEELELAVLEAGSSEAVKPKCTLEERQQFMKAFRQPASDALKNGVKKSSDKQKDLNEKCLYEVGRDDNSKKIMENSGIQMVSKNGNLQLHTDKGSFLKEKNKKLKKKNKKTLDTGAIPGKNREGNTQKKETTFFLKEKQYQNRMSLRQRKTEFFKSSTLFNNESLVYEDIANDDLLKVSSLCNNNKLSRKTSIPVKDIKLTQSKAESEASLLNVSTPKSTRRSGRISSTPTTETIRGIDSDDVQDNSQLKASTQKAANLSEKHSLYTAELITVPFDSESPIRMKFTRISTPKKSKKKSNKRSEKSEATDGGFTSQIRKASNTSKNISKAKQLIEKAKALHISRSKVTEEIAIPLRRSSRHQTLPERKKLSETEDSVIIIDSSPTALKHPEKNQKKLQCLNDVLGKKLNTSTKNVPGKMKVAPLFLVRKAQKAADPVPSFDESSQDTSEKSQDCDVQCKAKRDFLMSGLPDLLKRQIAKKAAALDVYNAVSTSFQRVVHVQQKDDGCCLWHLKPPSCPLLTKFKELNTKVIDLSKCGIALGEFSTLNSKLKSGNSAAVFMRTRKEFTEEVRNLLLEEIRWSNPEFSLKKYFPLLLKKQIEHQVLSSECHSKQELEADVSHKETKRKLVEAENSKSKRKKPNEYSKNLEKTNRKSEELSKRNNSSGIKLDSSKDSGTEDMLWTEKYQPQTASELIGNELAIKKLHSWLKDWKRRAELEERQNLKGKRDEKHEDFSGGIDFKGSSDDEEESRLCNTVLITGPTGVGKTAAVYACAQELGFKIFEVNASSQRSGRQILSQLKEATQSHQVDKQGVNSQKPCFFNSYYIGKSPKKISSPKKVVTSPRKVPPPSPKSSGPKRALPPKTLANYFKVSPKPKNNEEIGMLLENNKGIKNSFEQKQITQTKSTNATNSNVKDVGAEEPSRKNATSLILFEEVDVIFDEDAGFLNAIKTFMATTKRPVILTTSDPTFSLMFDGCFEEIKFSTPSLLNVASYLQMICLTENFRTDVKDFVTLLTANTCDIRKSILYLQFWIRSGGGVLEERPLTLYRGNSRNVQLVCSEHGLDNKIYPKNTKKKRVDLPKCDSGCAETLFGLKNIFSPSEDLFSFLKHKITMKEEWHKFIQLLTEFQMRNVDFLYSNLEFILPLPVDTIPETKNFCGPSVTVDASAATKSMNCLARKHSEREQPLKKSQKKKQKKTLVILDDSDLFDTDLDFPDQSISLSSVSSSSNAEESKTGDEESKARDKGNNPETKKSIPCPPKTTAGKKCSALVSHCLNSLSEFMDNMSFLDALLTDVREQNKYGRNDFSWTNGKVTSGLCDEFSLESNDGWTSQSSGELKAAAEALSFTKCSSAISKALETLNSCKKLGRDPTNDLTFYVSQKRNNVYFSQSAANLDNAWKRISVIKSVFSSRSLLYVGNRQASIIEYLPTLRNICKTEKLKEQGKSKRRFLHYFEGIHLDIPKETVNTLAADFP

Assay [2] shares this target. As to the kind of experiment: qHTS screen for small molecules that inhibit ELG1-dependent DNA repair in human embryonic kidney (HEK293T) cells expressing luciferase-tagged ELG1: Hit Confirmation using MMS Stimulated ELG1 (AID 624249). Note: potency is the fitted concentration of half-maximal effect; nearly all actives have a fitted effect of over 60% in size. Particulars: HEK293T luciferase-tagged ELG1 level. The method in brief:
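Under DNA damage from MMS (final 10 µM), compounds act on ELG1-luc HEK293T cells over 16 h. Decreased luciferase, detected with Amplight, indicates inhibition of the ELG1 response.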

A short description of assay [3]: qHTS screen for small molecules that inhibit ELG1-dependent DNA repair: Hit Confirmation with MMS Viability (AID 624251). Note: potency is the fitted concentration of half-maximal effect; nearly all actives have a fitted effect of over 60% in size. Particulars: Cell viability with MMS. The method in brief: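 ELG1-luc HEK293T cells were plated, then about 5 h later received compounds by pin transfer plus MMS at 10 µM final. Viability was read by CellTiter-Glo luminescence after 16 h.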
Assay [4] can be described thus: Cellular Toxicity (caspase-3) N2a (AID 665).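 Note: compound exposure lasted 16 h at 37 °C before readout.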 Particulars: N2a cells, luminescence, normalized: DMSO 0%, 10 µM staurosporine 100%; at 92.2 µM (top of the series). The method in brief: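 Plated mouse neuroblastoma N2a cells received titrated compounds for 16 h in complete medium. Caspase activity was then detected with a peptide-aminoluciferin luminescent reagent.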

The nature of assay [5]: MultiTox-Fluor Cytotoxicity Assay - LYMP1-002 - Live Cells (AID 955). Note: % is set by controls: 0 for no effect and ±100 for the full control effect. Particulars: LYMP1-002 lymphoblastoid live-cell protease fluorescence viability; series mostly up to 46.1 µM. In short, it runs like this:
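Cytotoxicity in the human lymphoblastoid line LYMP1-002 is measured as loss of live-cell protease activity after 16 h treatment in complete culture medium. AC50 is derived from Hill-equation fits of qHTS concentration-response data.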

Assay [6] can be described thus: Cell Viability - LYMP2-009 (AID 968).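 Note: cells exposed to compound for 24 h at 37 °C; 0% = DMSO alone and the full-kill end = tetraoctylammonium bromide at 92 µM; nearly all actives have a fitted effect of over 55% in size.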 Particulars: LYMP2-009 lymphoblastoid cell viability; series mostly up to 92.2 µM.
The target of assay [7] is Estrogen receptor (Homo sapiens) (UniProt P03372). As to the kind of experiment: qHTS assay for small molecule agonists of estrogen receptor alpha signaling (AID 588514; calls by dose curve;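 note: 0% = vehicle only and 100% = reference agonist; nearly all actives have a fitted effect of over 70% in size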). Particulars: ER-alpha-UAS-bla HEK293, beta-lactamase ratio, 18 h; series mostly up to 76.8 µM. The method in brief:
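Reporter-gene assay. […] controls beta-lactamase in HEK 293 GripTite cells; after 18 hrs with compound, CCF4 substrate is added for 2 hrs and fluorescence is read.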

Assay [8] addresses Bile acid receptor (Homo sapiens) (UniProt Q96RI1). As to the kind of experiment: qHTS assay for small molecule antagonists of farnesoid X receptor signaling (AID 588526; calls by dose curve; note: % is set by controls: 0 for no effect and ±100 for the full control effect). Particulars: HEK293T FXR-UAS-bla, beta-lactamase ratio, antagonist mode; series mostly up to 76.7 µM. The method in brief: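 Concentration-response titrations were fitted to the Hill equation for half-maximal inhibition and maximal response, with data normalised to 50 uM chenodeoxycholic acid and DMSO control wells. Cells: FXR-UAS-bla HEK293T, dialyzed FBS.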

Assay [9] shares this target. As to the kind of experiment: qHTS assay for small molecule agonists of farnesoid X receptor signaling (AID 588527; calls by dose curve;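 note: 0% = vehicle basal and 100% = reference agonist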). Particulars: HEK293T FXR-UAS-bla, beta-lactamase ratio, 16 h; stronger effect = higher value. The method in brief: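 Read-out: beta-lactamase reporter fluorescence with CCF4 substrate in GeneBLAzer FXR-UAS-bla HEK293T cells, after 16 h compound exposure at 37 C. Response scaled between DMSO basal (0%) and chenodeoxycholic acid at 100 uM (100%).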

The target of assay [10] is Glucocorticoid receptor (Homo sapiens) (UniProt P04150). As to the kind of experiment: qHTS assay for small molecule agonists of glucocorticoid receptor signaling (AID 588532; active = well fitted curve in the direction sought with a large enough effect in the signal ratio, with a control signal flat; the % refers to the signal ratio;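 note: 100% = dexamethasone at 0.1 µM and 0% = DMSO only wells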). Particulars: HeLa MMTV-bla, beta-lactamase ratio, agonist, 18 h; stronger effect = higher value; percent of dexamethasone control, DMSO zero. In short, it runs like this: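 Stimulation of a glucocorticoid response element-driven beta-lactamase gene was measured in HeLa cells. Responses were scaled between DMSO basal and 0.1 uM dexamethasone, then fitted for half-maximal stimulation.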
Glucocorticoid receptor (Homo sapiens), sequence (P04150 whole entry, looked up): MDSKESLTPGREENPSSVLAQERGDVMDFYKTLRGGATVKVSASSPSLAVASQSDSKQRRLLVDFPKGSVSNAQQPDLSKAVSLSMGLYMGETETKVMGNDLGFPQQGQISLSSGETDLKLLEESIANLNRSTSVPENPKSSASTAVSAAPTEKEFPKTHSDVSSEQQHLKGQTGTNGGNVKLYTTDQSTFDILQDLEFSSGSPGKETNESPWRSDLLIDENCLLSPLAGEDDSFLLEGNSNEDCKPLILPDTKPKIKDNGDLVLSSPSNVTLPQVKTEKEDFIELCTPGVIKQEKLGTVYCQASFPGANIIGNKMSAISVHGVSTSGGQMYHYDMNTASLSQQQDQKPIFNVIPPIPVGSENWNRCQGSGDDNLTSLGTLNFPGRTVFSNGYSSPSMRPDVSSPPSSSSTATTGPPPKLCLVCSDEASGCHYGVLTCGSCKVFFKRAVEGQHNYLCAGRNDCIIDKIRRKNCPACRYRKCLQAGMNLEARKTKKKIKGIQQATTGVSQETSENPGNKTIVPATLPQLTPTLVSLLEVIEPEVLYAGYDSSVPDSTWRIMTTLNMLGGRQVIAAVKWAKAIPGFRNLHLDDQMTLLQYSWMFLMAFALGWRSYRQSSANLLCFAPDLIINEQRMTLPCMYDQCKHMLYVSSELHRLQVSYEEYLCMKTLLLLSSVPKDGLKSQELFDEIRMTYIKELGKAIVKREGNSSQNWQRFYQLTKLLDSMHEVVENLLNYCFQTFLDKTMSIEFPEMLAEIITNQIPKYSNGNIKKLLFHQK

Assay [11] has the same target. As to the kind of experiment: qHTS assay for small molecule antagonists of glucocorticoid receptor signaling (AID 588533; active = well fitted inhibition curve with a large enough effect in the signal ratio, with a control signal flat, not every such curve was filed as active; the % refers to the signal ratio;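 note: cells stimulated with 2 nM dexamethasone as agonist; % is set by controls: 0 for no effect and ±100 for the full control effect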). Particulars: HeLa MMTV-bla, GRE beta-lactamase ratio, antagonist mode, 18 h; series mostly up to 76.8 µM. In short, it runs like this: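 Antagonist-mode qHTS: compound titrations added to GRE-bla HeLa cells, then dexamethasone 2 nM final; 18 h, 37 C. CCF4 FRET fluorescence normalized to dexamethasone and DMSO; IC50 from Hill fit.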

The nature of assay [12]: qHTS assay for small molecule agonists of the antioxidant response element (ARE) signaling pathway measured by Nrf2-dependant transcriptional activity - cell viability counter screen (AID 720653; active = well fitted curve in the direction sought with a large enough effect in the repeat runs; an effect the other way counts as inactive or inconclusive; note: % is set by controls: 0 for no effect and ±100 for the full control effect). Particulars: ARE-bla HepG2 viability, CellTiter-Glo ATP luminescence, 16 h; stronger effect = lower value. The method in brief:
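ARE-bla HepG2 cells (2,000/well) rested 5 hrs at 37C/5% CO2, then exposed to compounds in DMSO for 16 hrs. Viability was read in the same wells as intracellular ATP by luminescence, 30 min at room temperature after reagent addition.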

Assay [13] in a line: Cell Viability - LYMP2-017 (AID 972).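 Note: cells exposed to compound for 24 hours at 37 °C; nearly all actives have a fitted effect of over 55% in size.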 Note: potency is the fitted concentration of half-maximal effect. Particulars: LYMP2-017 lymphoblastoid cell viability; series mostly up to 92.2 µM. In short, it runs like this: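 Steps: plate 2500 lymphoblastoid cells per well; incubate 5 hr at 37 C; add compound across a concentration series and incubate 24 hr at 37 C; add CellTiter-Glo and read luminescence after 30 min at room temperature; fit Hill curves for AC50.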

The nature of assay [14]: qHTS assay for small molecule disruptors of the mitochondrial membrane potential - 5 hr assay (AID 651755; calls by dose curve; note: % is set by controls: 0 for no effect and ±100 for the full control effect; nearly all actives have a fitted effect of over 40% in size). Particulars: JC-1-type ratio dye; series mostly up to 92.2 µM. The method in brief:
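HepG2 cells, attached overnight at 37C, were exposed to compound or DMSO for 5 hr at 37C, 5% CO2. Mito-MPS dye was then added for 30 min, and fluorescence read at 490/535 nm (monomers) and 540/590 nm (aggregates).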

The nature of assay [15]: qHTS assay for small molecule activators of the human pregnane X receptor (PXR) signaling pathway (AID 720659; call rule not given here; note: 0% is about no effect). Particulars: DPX-2 HepG2 CYP3A4-luciferase, 24 h; series mostly up to 92.3 µM.
Assay [16] can be described thus: Cell Viability - SH-SY5Y (AID 544).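 For viability change, negative = cytotoxic: 0% = DMSO alone and -100% = 100 µM tamoxifen.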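 Note: cells exposed to compound for 40 hours; nearly all actives have a fitted effect of over 55% in size.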 Note: potency is the fitted concentration of half-maximal effect. Particulars: SH-SY5Y neuroblastoma cell viability; viability change, negative = cytotoxic: at 92.2 µM (top of the series). In short, it runs like this:
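Cytotoxicity is scored as a concentration-dependent fall in intracellular ATP in human SH-SY5Y cells treated 40 hr in complete culture medium. Potency is expressed as AC50 from a Hill equation fit.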

Assay [17] can be described thus: Cell Viability - LYMP1-003 - Assay at 40 hr (AID 964). Note: nearly all actives have a fitted effect of over 60% in size. Note: potency is the fitted concentration of half-maximal effect. Particulars: LYMP1-003 lymphoblastoid viability; series mostly up to 92.2 µM. In short, it runs like this: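 This qHTS cytotoxicity screen treats human lymphoblastoid cells (LYMP1-003) with compounds for 40 hr and quantifies cellular ATP via luciferase luminescence.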
Assay [18] can be described thus: Cell Viability - LYMP2-004 (AID 966). Note: nearly all actives have a fitted effect of over 65% in size. Note: potency is the fitted concentration of half-maximal effect. Particulars: LYMP2-004 lymphoblastoid cell viability, qHTS; series mostly up to 92.2 µM. In short, it runs like this:
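Acute toxicity is scored as a concentration-dependent drop in intracellular ATP, quantified by luciferase luminescence, in human lymphoblastoid cells exposed to compound for 24 hr. AC50 derives from Hill-equation modelling.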

In assay [19] the target is Thyroid hormone receptor beta (Homo sapiens) (UniProt P10828). As to the kind of experiment: qHTS assay for small molecule agonists of thyroid hormone receptor beta signaling (AID 588545; calls by dose curve). Particulars: TR-UAS-bla GripTite HEK 293, beta-lactamase ratio, agonist mode, 18 h, percent of T3 response, DMSO as zero; series mostly up to 76.7 µM. The method in brief: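 HEK 293 TR-UAS-bla; agonist mode; 18 hrs, 37 C; CCF4, ex 405/em 460 and 530 nm; norm. T3 10 nM = 100%, DMSO = 0%; Hill fit → EC50, efficacy.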
Thyroid hormone receptor beta (Homo sapiens), sequence (P10828 whole entry, looked up): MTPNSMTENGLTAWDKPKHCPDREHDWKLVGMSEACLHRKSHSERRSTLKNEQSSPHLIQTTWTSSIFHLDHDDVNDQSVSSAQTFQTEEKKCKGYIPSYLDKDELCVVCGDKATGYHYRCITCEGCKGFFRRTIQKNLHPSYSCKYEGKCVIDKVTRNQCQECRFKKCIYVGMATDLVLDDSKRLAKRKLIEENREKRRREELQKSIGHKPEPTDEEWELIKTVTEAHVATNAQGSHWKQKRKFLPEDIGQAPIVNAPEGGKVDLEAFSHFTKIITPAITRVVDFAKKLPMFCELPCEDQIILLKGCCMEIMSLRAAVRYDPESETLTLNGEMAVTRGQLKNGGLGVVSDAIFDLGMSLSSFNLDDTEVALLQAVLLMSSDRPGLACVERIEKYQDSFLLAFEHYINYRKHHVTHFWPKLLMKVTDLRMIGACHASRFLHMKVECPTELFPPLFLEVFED

Bile acid receptor (Homo sapiens), sequence (Q96RI1 whole entry, looked up): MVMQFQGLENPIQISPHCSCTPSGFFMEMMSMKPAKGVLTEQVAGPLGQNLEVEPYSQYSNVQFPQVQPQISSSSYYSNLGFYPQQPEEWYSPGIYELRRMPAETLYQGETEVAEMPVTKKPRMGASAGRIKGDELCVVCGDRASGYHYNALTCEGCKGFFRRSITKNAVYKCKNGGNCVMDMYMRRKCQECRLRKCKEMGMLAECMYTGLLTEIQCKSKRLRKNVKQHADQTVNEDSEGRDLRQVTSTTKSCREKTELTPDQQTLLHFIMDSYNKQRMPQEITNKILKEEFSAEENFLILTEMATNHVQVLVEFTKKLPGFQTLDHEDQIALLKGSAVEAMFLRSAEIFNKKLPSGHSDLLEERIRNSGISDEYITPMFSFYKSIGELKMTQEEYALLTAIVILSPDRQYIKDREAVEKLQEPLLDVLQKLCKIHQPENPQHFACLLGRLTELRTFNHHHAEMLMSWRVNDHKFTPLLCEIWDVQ
Estrogen receptor (Homo sapiens), sequence (P03372 whole entry, looked up): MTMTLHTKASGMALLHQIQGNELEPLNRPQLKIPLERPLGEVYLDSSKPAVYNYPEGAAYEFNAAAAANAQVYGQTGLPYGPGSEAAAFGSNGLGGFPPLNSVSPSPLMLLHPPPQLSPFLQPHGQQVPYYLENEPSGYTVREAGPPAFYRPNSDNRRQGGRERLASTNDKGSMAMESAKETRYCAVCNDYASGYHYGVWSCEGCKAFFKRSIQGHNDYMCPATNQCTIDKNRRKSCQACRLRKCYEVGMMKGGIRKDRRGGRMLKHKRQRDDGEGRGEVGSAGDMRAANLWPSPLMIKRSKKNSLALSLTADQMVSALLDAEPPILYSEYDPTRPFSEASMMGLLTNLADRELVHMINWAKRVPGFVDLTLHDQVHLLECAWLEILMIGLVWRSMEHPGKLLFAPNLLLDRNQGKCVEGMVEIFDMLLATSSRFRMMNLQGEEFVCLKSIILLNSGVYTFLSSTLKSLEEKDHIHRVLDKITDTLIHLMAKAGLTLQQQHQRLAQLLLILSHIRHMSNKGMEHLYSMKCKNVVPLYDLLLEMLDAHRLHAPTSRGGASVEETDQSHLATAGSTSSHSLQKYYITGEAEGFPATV

For the molecule `O=C1C=C2C=CC3C[C@@]2(O1)C1CCCCN31` (stereo partly specified), the Potency in the assay on DFO2036 is 12.6 µM (active).
On to `C[C@@]12CC[C@H]3[C@@H](CC[C@]4(O)C[C@H](O)CC[C@@]34C=O)[C@]1(O)CC[C@@H]2C1=CC(=O)OC1`, for which the Potency was 1.07 µM (active) in [1], 0.756 µM (active) in [2] and 1.07 µM (active) in assay [3].
Regarding `C[C@@H]1O[C@H](O[C@@H]2C=C3CC[C@H]4[C@@H](CC[C@]5(C)[C@@H](c6ccc(=O)oc6)CC[C@]45O)[C@@]3(C)CC2)[C@@H](O)[C@H](O)[C@@H]1O`, in the assay on DFO2036, the Potency result was “inactive”.
Consider `COC(=O)NC(=S)Nc1ccccc1NC(=S)NC(=O)OC`, for which the caspase-3 activation in assay [4] was 0.433%. The result in assay [5] and in assay [8] was inactive. The Potency result in [6], in assay [7] and in [11] was “inactive” each time. For the same molecule, the activation in assay [9] is 1.1% and -0.86%; in [10], 7.06% and -4.28%. The max response in [12] is -1.18% and 2.94%.
Turning to `COP(=S)(OC)Oc1ccc([N+](=O)[O-])cc1`, the caspase-3 activation in [4] is -2.62%. The outcome in assay [5], in assay [8] and in assay [15] was inactive. The Potency entry in assay [6], in [13], in [7] and in [14] was “inactive” in each case. Moreover, the activation in assay [9] was 0.0258% and 2.38%. In addition, the max response in assay [12] is 0.527% and -8.08%.
Take `CCCCCCCCCc1ccc(O)cc1`: in assay [16], the Potency was 12.6 µM (active). In addition, the Potency result in [17], in assay [18] and in [13] was “inactive” in each case. In addition, the result in assay [19] was inactive. In [12], the max response was -6.51% and -5.9%.
`C/C=C/c1ccc2c(c1)OCO2`: the outcome in [5], in [19] and in assay [15] was inactive. The Potency entry in [18], in assay [6] and in assay [13] was “inactive” throughout.
Consider `O=C(O)COc1ccc(Cl)cc1Cl`, for which the Potency entry in assay [16], in [18], in [6] and in [11] was “inactive” in each case. Further, the caspase-3 activation in assay [4] was -2.05% and -1.8%. Further, the result in [5] and in assay [15] was inactive. Moreover, in assay [10], the activation was -2.35% [middle of 4 runs].
For `ClC1=C(Cl)C2(Cl)C3C4CC(C5OC45)C3C1(Cl)C2(Cl)Cl` (stereo unspecified), the Potency entry in assay [16] and in assay [11] was “inactive” throughout. Besides, the Potency in [17] was 10 µM (active); in [18], 20 µM (active). For the same molecule, in [10], the activation was -5.87%.
For `O=C1C(Cl)=C(Cl)C(=O)C(Cl)=C1Cl`, the figures for the Potency in assay [16], in [17] and in assay [13] were 25.1 µM (active), 31.6 µM (active) and 20 µM (active), respectively. The caspase-3 activation in assay [4] is -13.5%. Also, the Potency result in [14] was “inactive”. Further, the call in assay [15] was inactive.
`COC1CC(OC2CC[C@@]3(C=O)C4CC[C@]5(C)C(C6=CC(=O)OC6)CC[C@@]5(O)C4CC[C@]3(O)C2)OC(C)C1O` (stereo partly specified): the Potency in assay [1] was 0.706 µM (active); in assay [2], 0.315 µM (active); in [3], 0.397 µM (active).
As for `C#CCOS(=O)OC1CCCCC1Oc1ccc(C(C)(C)C)cc1` (stereo unspecified), the activation in [9] is 6.98%.
As for `CC(C)Nc1nc(Cl)nc(NC(C)C)n1`, the Potency result in assay [7] is “inactive”. The outcome in [19] was inactive.
